Source: PubChem BioAssay (NCATS)
Results filed as inconclusive are left out. Calls of active or inactive are those of the source. Calls come from the whole dose curve; as a rule, active = well fitted inhibition curve with a large enough effect; inconclusive = small, poorly fitted or top-dose-only effect; inactive = flat fitted curve, though single readings scatter.

Key:
[1] = system: CRL-7250; assay: Cytotoxic Profiling of Annotated Libraries Using Quantitative High-Throughput Screening (AID 1296008); details: Five cell lines viability, CellTiter-Glo ATP luminescence, 48-72 h; max response: stronger effect = lower value; note: potency is the fitted concentration of half-maximal effect; for max response: % is set by controls: 0 for no effect and ±100 for the full control effect
How it was run: (§1)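 Compounds were pin-transferred onto cells and incubated 48 or 72 hr at 37 degree Celsius, 95% humidity. CellTiter-Glo was added, plates sat 10 min at room temperature, then ATP-coupled luminescence was imaged as the viability read-out.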

[2] = system: HaCat; assay: as above; details: Five cell lines viability, CellTiter-Glo ATP luminescence, 48-72 h; max response: stronger effect = lower value
How it was run: as §1

[3] = system: KB-3-1; assay: as above; details: Five cell lines viability, CellTiter-Glo ATP luminescence, 48-72 h; max response: stronger effect = lower value
How it was run: as §1

[4] = system: NIH3T3; assay: as above; details: Five cell lines viability, CellTiter-Glo ATP luminescence, 48-72 h; max response: stronger effect = lower value
How it was run: as §1

[5] = system: HACAT; assay: qHTS assay to identify novel small-molecules to repurpose for Merkel cell carcinoma treatment (AID 1296009); details: MCC and control cell lines, CellTiter-Glo viability, 72 h; at 44.8 µM (top of the series) unless noted
How it was run: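 Cells exposed to NPC (8-point) and MIPE (11-point) compound dilutions for 72 hr at 37 degree celsius; viability read by CellTiter-Glo luminescence, normalized to no-cell and DMSO in-plate controls.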
Note: nearly all actives have a fitted effect of over 60% in size.

O=C(NCCCn1ccnc1)c1cc(-c2ccco2)on1
inactive: max response [1] -18.4% | outcome [2] | max response [3] -0.296% | max response [4] 2.29% | outcome [5]

CC(C)Oc1ccc(-c2cnc3c(-c4ccnc5ccccc45)cnn3c2)cc1
inactive: max response [1] 0.774% | max response [2] 1.5% | max response [3] -13.7% | max response [4] 3.7%

OC1(CN2CCC(COc3noc4cccc(O[C@@H]5CCOC5)c34)CC2)CCOCC1
inactive: max response [1] -0.0295% | max response [2] -23.1% | max response [3] 2.03% | max response [4] -22.8%

CC(C)c1noc(C2CCN(c3ncnc(Nc4ccc(S(C)(=O)=O)cc4F)c3[N+](=O)[O-])CC2)n1
inactive: max response [1] -0.282% | max response [2] 1.98% | max response [3] -4.1% | max response [4] -23.4%

CC1(C)CCCC2(C)C1C(OC(=O)/C=C/C=C/C=O)C=C1COC(=O)C12O (stereo not drawn)
inactive: max response [1] -21.2% | outcome [2] | outcome [3] | max response [4] -7.98% | outcome [5] inactive [at 17.4 µM]

C=C1C(=O)O[C@@H]2[C@H]1CC[C@H](C)[C@]1(CCC(=O)O1)C2(C)O (stereo partly drawn)
inactive: max response [1] -3% | outcome [2] | outcome [3] | max response [4] -19.6% | outcome [5]

CC(=O)C=C=C1C(C)(C)CC(O)CC1(C)O[C@@H]1O[C@H](CO[C@H]2OC[C@](O)(CO)[C@H]2O)[C@@H](O)[C@H](O)[C@H]1O (stereo partly drawn)
inactive: max response [1] -2.66% | outcome [2] | outcome [3] | max response [4] 1.53% | outcome [5] inactive [at 17.4 µM]

C=CC(C)(O)CC/C=C(\C)C(=O)OC1C(O)C(CO)OC(OC(=O)C23CCC(C)(C)CC2C2=CCC4C5(C)CCC(OC6OC(COC7OCC(OC(C)=O)C(O)C7OC7OC(COC(C)=O)C(O)C(O)C7OC(C)=O)C(O)C(O)C6OC6OCC(O)C(O)C6O)C(C)(C)C5CCC4(C)C2(C)C(O)C3O)C1OC1OCC(OC2OCC(O)C(OC3OCC(O)C(O)C3O)C2O)C(O)C1O (stereo not drawn)
inactive: max response [2] -18.3% | max response [3] -19.5% | max response [4] -5.37%
active: Potency [1] 891 nM

O=C(NCc1ccccc1-c1ccccc1C(=O)NCCc1ccccn1)OCc1ccccc1
inactive: max response [1] 2.09% | max response [2] -7.21% | max response [3] 8.57% | max response [4] 0.337%

COC(=O)/C=C/C=C/C(=O)OC1C=C2COC(=O)C2(O)C2(C)CCCC(C)(C)C12 (stereo not drawn)
inactive: outcome [1] | outcome [2] | max response [3] 4.64% | max response [4] -4.83% | outcome [5] inactive [at 17.4 µM]

CC(C)(Cc1ccccc1)NCC(O)c1ccc(O)c(NS(C)(=O)=O)c1 (stereo not drawn)
inactive: max response [1] 0.0508% | max response [2] 2.45% | max response [3] -4.4% | max response [4] 0.817%

CC(O)(C(=O)C1CC1(CO)COC1OC(CO)C(O)C(O)C1O)C1C(O)CC2C3CC=C4CC(O)CC(O)C4(C)C3C(O)CC21C (stereo not drawn)
active: Potency [1] 432 nM | Potency [2] 1720 nM | Potency [3] 769 nM
inactive: max response [4] 0.504%

CC1OC(=O)C[C@@H]2C(C(=O)O)=CO[C@@H](O[C@H]3O[C@H](CO)[C@@H](O)[C@H](O)[C@H]3O)[C@H]12 (stereo partly drawn)
inactive: max response [1] -4.73% | outcome [2] | outcome [3] | outcome [4] | outcome [5]

C=CC1(C)CC(O)C(C(=C)C(=O)OC)C(O)C1C(=C)CO (stereo not drawn)
inactive: max response [1] -28% | max response [2] -2.8% | max response [3] 0.16% | max response [4] -4.78%

O=c1[nH]cnc2c([C@@H]3N[C@H](CO)[C@@H](O)[C@H]3O)c[nH]c12
inactive: max response [1] -8.88% | max response [2] -34.4% | max response [3] 7.13% | outcome [4]

CCC/C=C/C(=O)O[C@H]1CC(C)(C)CC2[C@@]13[C@H](O)C[C@]1(C)[C@@]2(CCC2[C@@]4(C)CC[C@H](O[C@@H]5O[C@H](C(=O)O)[C@@H](O)[C@H](O[C@@H]6O[C@H](CO)[C@H](O)[C@H](O)[C@H]6O[C@@H]6O[C@@H](C)[C@H](O)[C@@H](O)[C@H]6O[C@@H]6OC[C@](O)(CO)[C@H]6O)[C@H]5O[C@@H]5O[C@H](CO)[C@H](O)[C@H](O)[C@H]5O)C(C)(C)C4CC[C@]21C)O[C@H]3O (stereo partly drawn)
inactive: outcome [1] | outcome [2] | outcome [3] | max response [4] 3.59% | outcome [5] inactive [at 9.27 µM]

Nc1c(S(=O)(=O)c2ccccc2)c2nc3ccccc3nc2n1-c1ccc(F)cc1
inactive: max response [1] 2.31% | max response [2] -0.67% | max response [3] 9.53% | outcome [4]

CC1=C(C(=O)Nc2cc(Cl)ccc2Cl)C(c2ccco2)C2=C(CCCC2=O)N1 (stereo not drawn)
inactive: max response [1] -1.05% | outcome [2] | max response [3] 7.23% | max response [4] -25.9% | outcome [5]

CC(=O)O[C@@H]1C[C@@]2(C)C(CC[C@]3(C)C2CC=C2C4CC(C)(C)CC[C@]4(C(=O)O)CC[C@]23C)C(C)(C)[C@H]1O (stereo partly drawn)
inactive: max response [1] 3.23% | outcome [2] | max response [3] -16.7% | max response [4] -4.52% | outcome [5] inactive [at 17.4 µM]

COc1ccc(C(=O)Nc2c(Cl)cncc2Cl)cc1OC1CCCC1
inactive: max response [1] -3.72% | max response [2] -24.5% | max response [3] -14.8% | max response [4] -4.74%

Cc1cc2c(N3CCCC3)nc(N3CCCC3)nc2n1C
inactive: max response [1] 1.58% | outcome [2] | max response [3] -0.182% | max response [4] -2.11% | outcome [5]

CC#C[C@@H](CC(=O)O)c1ccc(OCc2ccc(CN3CCC4(C=Cc5ccccc54)CC3)s2)cc1
inactive: outcome [1] | max response [2] 1.71% | max response [3] -9.33% | outcome [4]
